SMILES strings stand for the structures. Inconclusive results are not listed. Activity calls are given as the source filed them. Rule for the calls, unless noted: active = hit-call score of the fitted dose curve at least 0.9, where 1 is the maximum; inactive = score below 0.9.

The nature of assay [1]: ATG_PBREM_CIS: Attagene CIS-FACTORIAL HepG2 Assay for human Phenobarbital-responsive Enhancer Module (PBREM) (AID 2282955). The following applies: HepG2 PBREM cis-reporter, Attagene multiplexed transcription; actives raise or lower the signal. In short, it runs like this: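 HepG2 cells transiently transfected with multiple cis-regulated reporter units measure endogenous transcription factor activity; 24 h compound exposure. Reporter mRNA quantified by RT-PCR, fluorescent labelling, HpaI digestion and capillary electrophoresis; bidirectional fit versus DMSO.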

The target in assay [2] is Paired box protein Pax-6 (Homo sapiens) (UniProt P26367). The assay can be described thus: ATG_Pax6_CIS: Attagene CIS-FACTORIAL HepG2 Assay for human Paired Box 6 (PAX6) (AID 2282956). Particulars: HepG2 CIS-FACTORIAL PAX6 reporter transcription, RNA readout; actives raise or lower the signal. The gist of the method:
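HepG2 cells transiently transfected with cis-promoter-driven multiplexed reporter units sensing endogenous transcription factor activity; 24 h chemical exposure. Reporter mRNA quantified by RT-PCR, 6-FAM labelling, HpaI digestion and capillary electrophoresis; bidirectional fit versus DMSO baseline.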

The nature of assay [3]: ATG_PXRE_CIS: Attagene CIS-FACTORIAL HepG2 Assay for human Pregnane X Receptor Element (PXRE) (AID 2282957). The following applies: HepG2 Attagene CIS-FACTORIAL PXRE reporter, mRNA; actives raise or lower the signal. In short, it runs like this: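 Transfect HepG2 with MRTUs (cis promoter elements); dose chemical, incubate 24 h; isolate RNA, RT with oligo(dT), PCR, 6-FAM label, HpaI cut, CE. Gain/loss fit vs DMSO.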

The nature of assay [4]: ATG_PPRE_CIS: Attagene CIS-FACTORIAL HepG2 Assay for human Peroxisome Proliferator-activated Response Element (PPRE) (AID 2282958). The following applies: HepG2 PPRE cis-element reporter, Attagene transcription factor profiling; actives raise or lower the signal. The gist of the method:
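HepG2 cells are transiently transfected with multiplexed cis-promoter reporter units to report endogenous PPAR activity. After 24 h dosing, reporter mRNA is read by RT-PCR and capillary electrophoresis. Fitting is bidirectional against DMSO.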

Assay [5] can be described thus: ATG_RORE_CIS: Attagene CIS-FACTORIAL HepG2 Assay for human RAR-related Orphan Receptor Element (RORE) (AID 2282959). Particulars: HepG2 Attagene cis-factorial RORE reporter, mRNA; actives raise or lower the signal. The gist of the method:
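HepG2 cells carrying transiently transfected cis-regulated reporter units; RORE-driven reporter mRNA quantified 24 h post-dosing by RT-PCR, 6-FAM primer extension, HpaI digestion and capillary electrophoresis. Bidirectional fit versus DMSO.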

Assay [6] addresses Transcription factor Sp1 (Homo sapiens) (UniProt P08047). The assay can be described thus: ATG_Sp1_CIS: Attagene CIS-FACTORIAL HepG2 Assay for human Specificity Protein 1 (Sp1) (AID 2282961). Particulars: HepG2 Sp1 cis-reporter transcription, actives raise or lower the signal. In short, it runs like this:
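HepG2 cells transiently transfected with multiplexed cis-regulated reporter constructs, chemical exposure 24 h. Reporter mRNA quantified by RT-PCR with capillary electrophoresis; bidirectional fit relative to DMSO.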

The nature of assay [7]: ATG_SREBP_CIS: Attagene CIS-FACTORIAL HepG2 Assay for human Sterol Regulatory Element Binding (SREBP) (AID 2282962). Particulars: HepG2 Attagene cis-factorial SREBP reporter, mRNA; actives raise or lower the signal. In short, it runs like this:
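HepG2 cells transiently transfected with multiplexed cis-promoter reporter units sensing endogenous transcription factors; reporter mRNA measured 24 h after dosing by RT-PCR, 6-FAM labeling, HpaI digestion and capillary electrophoresis. Bidirectional fit versus DMSO.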

Assay [8] concerns the target Signal transducer and activator of transcription 3 (Homo sapiens) (UniProt P40763). The assay can be described thus: ATG_STAT3_CIS: Attagene CIS-FACTORIAL HepG2 Assay for human Signal Transducer and Activator of Transcription 3 (STAT3) (AID 2282963). The following applies: HepG2, Attagene cis-factorial STAT3 reporter transcription; actives raise or lower the signal. The gist of the method:
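Endogenous STAT3-responsive cis-element activity was read in transiently transfected HepG2 cells after 24 h treatment. Reporter transcripts were quantified via RT-PCR and capillary electrophoresis, with DMSO as negative control and bidirectional curve fitting.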

Assay [9] in a line: ATG_TA_CIS: Attagene CIS-FACTORIAL HepG2 Assay for human TA Basal Promoter (AID 2282964). The following applies: HepG2 Attagene CIS-factorial TA basal promoter reporter; actives raise or lower the signal. The gist of the method: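 Fluorescence from labelled RT-PCR reporter fragments, separated by capillary electrophoresis, gives the signal. Cells: HepG2 transiently carrying multiple reporter units, 24 h chemical dosing. Gain or loss relative to DMSO.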

A short description of assay [10]: ATG_TCF_b_cat_CIS: Attagene CIS-FACTORIAL HepG2 Assay for human T-Cell-Factor with beta-catenin (TCF/b-cat) (AID 2282965). The following applies: HepG2 TCF/beta-catenin cis-reporter transcription, actives raise or lower the signal. In short, it runs like this:
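Endogenous TCF/LEF activity read as reporter transcript level via RT-PCR and capillary electrophoresis fluorescence in transfected HepG2, 24 h exposure; gain or loss of signal fitted against DMSO controls.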

A short description of assay [11]: ATG_TAL_CIS: Attagene CIS-FACTORIAL HepG2 Assay for human TAL Basal Promoter (AID 2282966).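 Note: background control endpoint measuring basal TAL promoter reporter mRNA not a specific factor.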 The following applies: HepG2 Attagene cis-factorial TAL promoter reporter; actives raise or lower the signal. The gist of the method:
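Fluorescence of labelled reporter cDNA fragments, resolved by capillary electrophoresis, gave the readout. Human HepG2 liver cells carried transiently transfected cis-element reporter units and were treated for 24 hours; activity was fitted bidirectionally against DMSO.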

A short description of assay [12]: ATG_TGFb_CIS: Attagene CIS-FACTORIAL HepG2 Assay for human Transforming Growth Factor (TGF) (AID 2282967). The following applies: HepG2 Attagene CIS TGFb reporter, mRNA transcription; actives raise or lower the signal. In short, it runs like this: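 Bidirectional fitting relative to DMSO gave the endpoint. Underlying data: reporter mRNA from HepG2 cells carrying transiently transfected cis-regulated reporter constructs, harvested 24 h after dosing and analyzed by RT-PCR and capillary electrophoresis.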

A short description of assay [13]: ATG_VDRE_CIS: Attagene CIS-FACTORIAL HepG2 Assay for human Vitamin D Receptor Element (VDRE) (AID 2282968). The following applies: HepG2 VDRE cis-reporter transcription, actives raise or lower the signal. In short, it runs like this: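 Reporter mRNA induction, quantified by capillary electrophoresis of fluorescently labelled RT-PCR products, was read 24 h after dosing HepG2 cells carrying transiently transfected cis-regulated reporter units; gain or loss relative to DMSO.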

The target in assay [14] is Estrogen receptor (Homo sapiens) (UniProt P03372). The experiment in a line: ATG_ERa_TRANS: Attagene TRANS-FACTORIAL HepG2 Assay for human Estrogen Receptor alpha (ERa) (AID 2282970; active = hit-call score of the fitted dose curve at least 0.9, where 1 is the maximum). The following applies: HepG2 Attagene TRANS ERa GAL4 reporter, mRNA. The gist of the method:
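Human liver HepG2, transient transfection of multiple GAL4-UAS reporter units; TRANS format (exogenous NR-Gal4 chimera). 24 h dosing. Readout: reporter mRNA, RT-PCR, 6-FAM primer extension, HpaI digest, capillary electrophoresis. Positive direction vs DMSO.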

Assay [15] deals with X-box-binding protein 1 (Homo sapiens) (UniProt P17861). The assay can be described thus: ATG_Xbp1_CIS: Attagene CIS-FACTORIAL HepG2 Assay for human X-box Binding Protein 1 (XBP1) (AID 2282972). Particulars: HepG2 XBP1 cis-element reporter, Attagene multiplex; actives raise or lower the signal. In short, it runs like this: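 HepG2 cells transiently transfected with multiple cis-element reporter units report endogenous TF activity; 24 h exposure, then reporter mRNA measured by RT-PCR, 6-FAM labelling, HpaI digestion and capillary electrophoresis. Bidirectional fitting versus DMSO.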

Assay [16] in a line: ATG_M_19_TRANS: Attagene TRANS-FACTORIAL HepG2 Assay for M19 Transcription Factor (Internal Marker) (AID 2282974; active = hit-call score of the fitted dose curve at least 0.9, where 1 is the maximum). The following applies: HepG2 Attagene TRANS-FACTORIAL M19 internal marker reporter. In short, it runs like this:
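HepG2 transiently transfected with GAL4-UAS multiplex reporter constructs, exposed 24 h; reporter RNA quantified by RT-PCR, 6-FAM labeling, HpaI digestion and capillary electrophoresis; internal background marker fitted upward versus DMSO.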

The nature of assay [17]: ATG_Sox_CIS: Attagene CIS-FACTORIAL HepG2 Assay for human SRY-box transcription factor (SOX) (AID 2282960). Particulars: HepG2 Attagene cis-factorial SOX reporter, mRNA; actives raise or lower the signal. In short, it runs like this: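 HepG2 cells transiently transfected with multiple cis-regulated reporter units, then dosed for 24 h. Reporter mRNA quantified by RT-PCR, fluorescent labelling, HpaI digestion and capillary electrophoresis; bidirectional fit versus DMSO.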

Assay [18] concerns the target Nuclear receptor subfamily 1 group I member 3 (Homo sapiens) (UniProt Q14994). The assay can be described thus: ATG_CAR_TRANS: Attagene TRANS-FACTORIAL HepG2 Assay for human Constitutive Androstane Receptor (CAR) (AID 2282969; active = hit-call score of the fitted dose curve at least 0.9, where 1 is the maximum;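 note: activators raise reporter mRNA above DMSO so AC50 marks induction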). The following applies: HepG2 Attagene TRANS-FACTORIAL CAR reporter. The gist of the method: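 Readout is reporter mRNA induction, quantified by fluorescent primer extension and capillary electrophoresis after RT-PCR. Cells were HepG2 transiently carrying chimeric NR-Gal4 constructs with GAL4-UAS reporters, treated for 24 h; activity scored upward from DMSO.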

In assay [19] the target is Androgen receptor (Homo sapiens) (UniProt P10275). The experiment in a line: ATG_AR_TRANS: Attagene TRANS-FACTORIAL HepG2 Assay for human Androgen Receptor (AR) (AID 2282973; active = hit-call score of the fitted dose curve at least 0.9, where 1 is the maximum). Particulars: HepG2 Attagene TRANS-FACTORIAL AR reporter transcription. The gist of the method: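 Steps: transfect HepG2 with multiple GAL4-UAS reporter transcription units (TRANS format, exogenous NR-Gal4 protein); dose 24 h; isolate RNA, reverse-transcribe, PCR-amplify, FAM-label, HpaI-digest; resolve by capillary electrophoresis. Positive direction vs DMSO.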

The target in assay [20] is Steroid hormone receptor ERR1 (Homo sapiens) (UniProt P11474). The assay can be described thus: ATG_ERRa_TRANS: Attagene TRANS-FACTORIAL HepG2 Assay for human Estrogen-Related Receptor alpha (ERRa) (AID 2282971; active = hit-call score of the fitted dose curve at least 0.9, where 1 is the maximum). The following applies: HepG2 Attagene TRANS reporter, ERRa transactivation. The gist of the method:
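Reporter transcript induction was quantified by RT-PCR and capillary electrophoresis of FAM-labelled, HpaI-cut products after 24 h treatment of HepG2 cells carrying transiently transfected GAL4-UAS reporter units and an exogenous ERRa-Gal4 fusion; activity scored as increase over DMSO.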

Chain of Paired box protein Pax-6 (Homo sapiens) (P26367 whole entry, looked up): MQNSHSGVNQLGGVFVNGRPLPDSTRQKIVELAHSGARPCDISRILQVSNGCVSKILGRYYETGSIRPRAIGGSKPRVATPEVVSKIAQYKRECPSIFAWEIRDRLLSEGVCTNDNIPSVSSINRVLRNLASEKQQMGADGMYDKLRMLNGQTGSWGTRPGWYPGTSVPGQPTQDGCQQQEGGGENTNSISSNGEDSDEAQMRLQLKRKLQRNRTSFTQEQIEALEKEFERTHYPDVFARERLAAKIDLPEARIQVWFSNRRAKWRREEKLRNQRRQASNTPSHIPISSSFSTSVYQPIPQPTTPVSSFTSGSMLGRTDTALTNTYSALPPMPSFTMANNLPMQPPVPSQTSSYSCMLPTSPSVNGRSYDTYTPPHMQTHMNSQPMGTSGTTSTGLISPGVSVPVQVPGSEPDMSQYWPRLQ
Chain of Estrogen receptor (Homo sapiens) (P03372 whole entry, looked up, the tested form may be a part): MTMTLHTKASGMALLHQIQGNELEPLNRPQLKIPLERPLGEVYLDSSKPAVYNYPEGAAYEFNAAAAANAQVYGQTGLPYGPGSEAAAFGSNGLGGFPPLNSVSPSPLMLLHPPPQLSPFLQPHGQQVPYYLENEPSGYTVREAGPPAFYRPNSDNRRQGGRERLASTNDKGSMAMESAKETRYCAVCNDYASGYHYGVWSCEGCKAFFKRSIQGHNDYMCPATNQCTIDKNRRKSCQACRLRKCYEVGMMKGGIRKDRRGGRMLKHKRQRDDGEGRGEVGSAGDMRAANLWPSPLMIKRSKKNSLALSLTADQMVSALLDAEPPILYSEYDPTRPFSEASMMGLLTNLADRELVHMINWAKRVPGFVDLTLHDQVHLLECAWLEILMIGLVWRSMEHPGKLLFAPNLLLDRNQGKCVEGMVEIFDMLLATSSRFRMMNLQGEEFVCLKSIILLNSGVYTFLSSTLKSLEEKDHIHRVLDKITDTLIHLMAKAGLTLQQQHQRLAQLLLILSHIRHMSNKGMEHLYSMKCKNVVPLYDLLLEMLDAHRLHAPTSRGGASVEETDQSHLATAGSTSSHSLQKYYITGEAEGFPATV
Chain of Signal transducer and activator of transcription 3 (Homo sapiens) (P40763 whole entry, looked up): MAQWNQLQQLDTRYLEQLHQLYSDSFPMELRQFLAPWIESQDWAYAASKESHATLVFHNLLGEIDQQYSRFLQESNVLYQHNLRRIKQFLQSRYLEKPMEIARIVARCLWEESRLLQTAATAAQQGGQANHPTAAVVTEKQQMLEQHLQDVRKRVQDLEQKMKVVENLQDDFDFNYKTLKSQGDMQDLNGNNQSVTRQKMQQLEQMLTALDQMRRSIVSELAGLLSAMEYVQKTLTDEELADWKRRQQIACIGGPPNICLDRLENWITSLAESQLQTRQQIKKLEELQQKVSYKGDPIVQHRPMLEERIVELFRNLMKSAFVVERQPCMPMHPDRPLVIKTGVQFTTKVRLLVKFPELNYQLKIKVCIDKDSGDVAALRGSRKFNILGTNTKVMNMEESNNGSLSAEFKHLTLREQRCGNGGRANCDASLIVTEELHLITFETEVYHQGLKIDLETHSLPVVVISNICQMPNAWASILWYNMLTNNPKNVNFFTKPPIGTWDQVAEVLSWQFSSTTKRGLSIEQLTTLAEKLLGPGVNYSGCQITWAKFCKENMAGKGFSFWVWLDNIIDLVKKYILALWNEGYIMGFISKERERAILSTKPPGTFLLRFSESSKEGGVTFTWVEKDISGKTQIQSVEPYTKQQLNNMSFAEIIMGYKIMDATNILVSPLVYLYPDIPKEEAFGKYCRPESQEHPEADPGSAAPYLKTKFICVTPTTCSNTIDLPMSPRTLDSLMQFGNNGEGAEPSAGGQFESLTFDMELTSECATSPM
Chain of Transcription factor Sp1 (Homo sapiens) (P08047 whole entry, looked up): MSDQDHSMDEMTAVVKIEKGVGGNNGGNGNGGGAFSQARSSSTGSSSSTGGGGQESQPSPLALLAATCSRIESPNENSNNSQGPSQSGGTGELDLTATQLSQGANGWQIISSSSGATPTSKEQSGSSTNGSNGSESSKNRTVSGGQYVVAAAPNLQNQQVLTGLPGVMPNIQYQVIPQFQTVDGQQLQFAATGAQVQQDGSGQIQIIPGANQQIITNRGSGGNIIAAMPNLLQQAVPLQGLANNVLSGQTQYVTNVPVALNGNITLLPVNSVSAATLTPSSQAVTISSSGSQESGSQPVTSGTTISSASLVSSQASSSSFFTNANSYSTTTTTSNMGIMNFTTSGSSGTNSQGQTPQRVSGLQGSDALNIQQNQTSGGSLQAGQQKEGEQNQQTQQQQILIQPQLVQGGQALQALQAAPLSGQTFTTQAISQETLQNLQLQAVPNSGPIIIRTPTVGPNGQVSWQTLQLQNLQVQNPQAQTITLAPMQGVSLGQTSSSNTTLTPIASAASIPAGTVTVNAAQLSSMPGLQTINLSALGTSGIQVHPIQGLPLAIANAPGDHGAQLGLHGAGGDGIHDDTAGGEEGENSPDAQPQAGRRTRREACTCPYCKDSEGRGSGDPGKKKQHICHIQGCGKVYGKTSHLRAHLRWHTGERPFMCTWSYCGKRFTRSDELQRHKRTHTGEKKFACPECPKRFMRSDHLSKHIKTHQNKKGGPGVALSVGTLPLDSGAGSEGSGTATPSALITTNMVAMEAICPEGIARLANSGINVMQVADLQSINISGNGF
Chain of X-box-binding protein 1 (Homo sapiens) (P17861 whole entry, looked up): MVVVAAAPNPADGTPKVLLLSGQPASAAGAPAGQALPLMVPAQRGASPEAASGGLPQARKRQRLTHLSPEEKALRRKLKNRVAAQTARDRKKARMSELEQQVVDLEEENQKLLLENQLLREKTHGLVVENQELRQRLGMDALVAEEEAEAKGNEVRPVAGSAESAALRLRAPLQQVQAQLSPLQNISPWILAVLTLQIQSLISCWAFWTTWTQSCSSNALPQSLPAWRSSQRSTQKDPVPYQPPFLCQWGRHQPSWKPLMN
Chain of Steroid hormone receptor ERR1 (Homo sapiens) (P11474 whole entry, looked up, the tested form may be a part): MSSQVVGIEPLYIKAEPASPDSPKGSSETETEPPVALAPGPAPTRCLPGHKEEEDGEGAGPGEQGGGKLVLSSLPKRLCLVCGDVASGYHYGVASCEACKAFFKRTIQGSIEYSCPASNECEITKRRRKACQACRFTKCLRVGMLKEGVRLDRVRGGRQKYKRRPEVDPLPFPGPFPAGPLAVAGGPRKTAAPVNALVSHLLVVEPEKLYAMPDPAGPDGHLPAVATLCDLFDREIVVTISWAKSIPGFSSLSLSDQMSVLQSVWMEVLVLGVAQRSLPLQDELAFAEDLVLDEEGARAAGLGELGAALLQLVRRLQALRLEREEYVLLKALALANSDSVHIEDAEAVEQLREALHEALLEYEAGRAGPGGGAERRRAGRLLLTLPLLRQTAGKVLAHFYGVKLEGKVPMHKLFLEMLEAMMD
Chain of Nuclear receptor subfamily 1 group I member 3 (Homo sapiens) (Q14994 whole entry, looked up, the tested form may be a part): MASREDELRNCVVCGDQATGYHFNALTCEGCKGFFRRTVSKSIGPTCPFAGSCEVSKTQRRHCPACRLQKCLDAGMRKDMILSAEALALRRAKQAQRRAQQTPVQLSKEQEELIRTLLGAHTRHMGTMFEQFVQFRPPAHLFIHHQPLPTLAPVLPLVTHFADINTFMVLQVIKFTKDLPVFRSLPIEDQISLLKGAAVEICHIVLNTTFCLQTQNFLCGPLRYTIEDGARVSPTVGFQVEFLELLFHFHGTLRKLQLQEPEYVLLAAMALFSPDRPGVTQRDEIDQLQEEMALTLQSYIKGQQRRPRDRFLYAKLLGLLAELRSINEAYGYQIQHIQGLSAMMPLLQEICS
Chain of Androgen receptor (Homo sapiens) (P10275 whole entry, looked up, the tested form may be a part): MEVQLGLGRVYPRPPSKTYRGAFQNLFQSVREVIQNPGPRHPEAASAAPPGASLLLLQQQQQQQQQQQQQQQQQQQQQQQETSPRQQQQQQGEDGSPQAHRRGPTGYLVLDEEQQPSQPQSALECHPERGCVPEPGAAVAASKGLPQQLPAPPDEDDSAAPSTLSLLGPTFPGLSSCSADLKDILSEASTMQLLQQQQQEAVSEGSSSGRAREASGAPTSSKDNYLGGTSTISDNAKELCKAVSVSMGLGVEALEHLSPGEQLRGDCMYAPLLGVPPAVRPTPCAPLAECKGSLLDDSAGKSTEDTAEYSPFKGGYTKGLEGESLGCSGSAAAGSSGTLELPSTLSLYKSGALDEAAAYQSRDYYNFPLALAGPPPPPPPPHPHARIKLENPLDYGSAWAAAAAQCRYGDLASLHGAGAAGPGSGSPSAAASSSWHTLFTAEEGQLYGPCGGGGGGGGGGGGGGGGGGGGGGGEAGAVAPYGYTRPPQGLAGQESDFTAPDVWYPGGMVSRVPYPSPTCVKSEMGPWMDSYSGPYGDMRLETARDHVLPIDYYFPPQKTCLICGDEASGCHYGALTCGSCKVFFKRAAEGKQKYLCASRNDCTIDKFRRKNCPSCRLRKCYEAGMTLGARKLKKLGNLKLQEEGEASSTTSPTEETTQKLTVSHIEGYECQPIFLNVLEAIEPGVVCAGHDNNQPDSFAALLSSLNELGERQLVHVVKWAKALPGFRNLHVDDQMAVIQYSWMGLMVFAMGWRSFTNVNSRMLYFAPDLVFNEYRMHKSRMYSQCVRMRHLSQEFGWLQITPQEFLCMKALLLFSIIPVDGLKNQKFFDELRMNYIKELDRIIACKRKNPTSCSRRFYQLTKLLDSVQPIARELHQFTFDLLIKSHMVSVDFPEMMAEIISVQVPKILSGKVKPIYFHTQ

One may read the AC50 as the concentration at which the activity in the assay is half-maximal. Regarding `Oc1ccc(I)cc1`, the outcome in assay [1], in assay [2], in assay [3], in [4], in assay [5] and in assay [6] was inactive. Also, the outcome in assay [7], in [8], in [9], in [10], in assay [11] and in assay [12] was inactive. In addition, the molecule was called inactive in assay [13], in assay [15] and in [16]. Further, the AC50 in [14] is 19.7 µM (active).

For the molecule `Clc1ccc(Oc2ccccc2)cc1`, the outcome in assay [2], in assay [3], in assay [4], in assay [5], in [17] and in assay [6] was inactive. Besides, the molecule was called inactive in assay [7], in assay [8], in [9], in assay [10], in assay [11] and in [12]. Further, the result in assay [13], in assay [18], in assay [15] and in assay [19] was inactive. In addition, the AC50 in assay [14] was 41.7 µM (active).

`O=P1(N(CCCl)CCCl)NCCCO1` (centres undefined): the outcome in [1], in assay [2], in assay [3], in assay [4], in assay [5] and in [6] was inactive. The molecule was classed as inactive in assay [7], in assay [8], in assay [9], in [10], in [11] and in [12]. The molecule was classed as inactive in [13], in assay [20] and in assay [15]. The AC50 in assay [14] is 17 µM (active).

For the molecule `O=S(=O)(c1ccc(O)cc1)c1ccc(O)cc1`, the outcome in assay [1], in [2], in assay [4], in assay [6], in assay [7] and in assay [8] was inactive. Further, the result in [9], in [10], in assay [11], in [12], in assay [13] and in assay [15] was inactive. Besides, the results for the concentration at half-maximal activity (AC50) in [3] and in [14] were 35.9 µM (active) and 1.06 µM (active), respectively.

Turning to `CCOP(=S)(Oc1ccc([N+](=O)[O-])cc1)c1ccccc1` (centres undefined), the outcome in assay [1], in [2], in [4], in assay [17], in assay [6] and in assay [8] was inactive. In addition, the outcome in assay [9], in assay [10], in assay [11], in [12], in assay [20] and in [15] was inactive. Also, the AC50 in assay [3] was 1.22 µM (active); in assay [7], 27.2 µM (active); in [13], 6.46 µM (active); in assay [14] it was 3.9 µM (active).

These data come from PubChem BioAssay (EPA / NIEHS).
